Screening data as filed in PubChem BioAssay.
In the library only some 8.9% were active in any assay of this set; here they are far more common.
KB-V1 MDR tox: qHTS assay for MDR1-selective chemotherapeutics: Primary screen using the drug-selected MDR subline cells KB-V1 | KB-V1 MDR cells viability, CellTiter-Glo, 72 h | Potency, µM (top dose mostly 46.1 µM), hits mostly cytotoxic | 400,000 tested, 3.4% active; also: potency is read from the fitted curve at half-maximal effect; % is scaled to controls: 0 for no effect and ±100 for the full control effect; nearly all actives have a fitted effect of over 60% in size
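Potencies derive from concentration-effect curves fitted to normalized luminescence (CellTiter-Glo) of KB-V1 cells treated for 72 h at 37 degrees C in phenol-red-free DMEM containing 10% FBS.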
MCF10A rereplic: A quantitative high throughput screen for small molecules that induce DNA re-replication in MCF 10a normal breast cells; Potency, µM (highest dose often 46.1 µM), for inactives: top-dose activity, positive = re-replication, most hits filed as activators; 350,000 tested, 2.9% active; MCF 10A DNA re-replication, Hoechst nuclear intensity, 48 h; also: potency is read from the fitted curve at half-maximal effect; % of control where 0% means no effect; nearly all actives have a fitted effect of over 50% in size
SW480 rerep: A quantitative high throughput screen for small molecules that induce DNA re-replication in SW480 colon adenocarcinoma cells. AID 624297, 2012. Potency, µM (doses to about 46.1 µM), without a hit: at the highest dose re-replication activation, actives largely listed as activators. 340,000 tested, 1.8% active. SW480 DNA re-replication, Hoechst DNA content imaging, 48 h; also: potency is read from the fitted curve at half-maximal effect; % of control where 0% means no effect; nearly all actives have a fitted effect of over 55% in size
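Readout is total intensity of Hoechst-stained nuclei, excited at 405 nm and collected at 500-530 nm. Compound treatment lasted 48 hr at 37 C in 5% CO2 before staining.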
DRD3 antagonist: qHTS of D3 Dopamine Receptor Antagonist: qHTS. 360,000 tested, 2.5% active. D(3) dopamine receptor (Homo sapiens), P35462. D3R cells, DiscoveRx beta-arrestin luminescence, antagonist mode; active compounds read low. max response, negative = inhibition, %; in the data active = max response below about -50%; inconclusive = no clear call, values can overlap the other calls; also: % is scaled to controls: 0 for no effect and ±100 for the full control effect
Target sequence (P35462 whole entry, looked up): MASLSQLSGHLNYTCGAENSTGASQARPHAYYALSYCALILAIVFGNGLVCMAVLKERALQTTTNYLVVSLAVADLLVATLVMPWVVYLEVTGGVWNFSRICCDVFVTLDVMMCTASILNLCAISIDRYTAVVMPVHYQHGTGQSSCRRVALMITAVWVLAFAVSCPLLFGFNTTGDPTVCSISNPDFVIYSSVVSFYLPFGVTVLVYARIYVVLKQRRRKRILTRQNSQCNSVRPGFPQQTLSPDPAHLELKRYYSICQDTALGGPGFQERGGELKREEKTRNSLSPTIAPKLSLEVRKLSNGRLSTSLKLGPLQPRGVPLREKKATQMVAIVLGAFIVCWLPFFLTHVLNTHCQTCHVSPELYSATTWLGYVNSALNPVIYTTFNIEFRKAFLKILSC
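Cells expressing the human receptor were seeded at 1500 cells/well, incubated overnight at 37 degrees C in 5% CO2, then exposed to library compounds with dopamine controls for 90 minutes at 37 degrees C before luminescent detection.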
D3 ag: qHTS of D3 Dopamine Receptor Agonist: qHTS. D3R DiscoveRx beta-arrestin cells, luminescence, 90 min. max activation, %. 410,000 tested, 0.58% active; in the data active = max activation above about 30%; also: 0% is about no effect
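Agonist mode: compounds and dopamine controls were applied to plated cells for 90 min at 37 degrees C after an overnight attachment at 1500 cells/well. Luminescent read-out followed 30 - 60 minutes at room temperature with DiscoveRx detection reagent.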
KB-3-1 tox: qHTS assay for MDR1-selective chemotherapeutics: Primary screen using the parental adenocarcinoma cell KB-3-1 | KB-3-1 viability, CellTiter-Glo ATP luminescence, 72 h | Potency, µM (titrated, usually from 46.1 µM), usual class: cytotoxic | 400,000 tested, 1.4% active; also: potency is read from the fitted curve at half-maximal effect; % is scaled to controls: 0 for no effect and ±100 for the full control effect; nearly all actives have a fitted effect of over 60% in size
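Cytotoxicity in the drug-sensitive parental line KB-3-1 was scored as loss of CellTiter-Glo luminescence following 72 h incubation with compound. Values come from curve fitting of normalized concentration-response data.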
An asterisk follows results filed as active; i = inactive; ? = inconclusive; . = not tested or not shown; [ ] = dose if it differs, or a comment. Unless noted, calls follow the shape of the dose curve; as a rule, active = well fitted curve in the direction sought with a large enough effect; inconclusive = small, poorly fitted or top-dose-only effect, or another doubt; inactive = no such curve, though single readings can be large; an effect the other way counts as inactive or inconclusive.

SMILES	KB-V1 MDR tox	MCF10A rereplic	SW480 rerep	DRD3 antagonist	D3 ag	KB-3-1 tox
Cc1ccccc1C(=O)NC1CC2CCC(C1)N2Cc1ccccc1 (configuration not stated)	i	3.1%	-97.0%	-85.8*	-17.4	i
CN(C)CCCNc1ncnc2c1cnn2-c1ccccc1	?	4.4%	-9.0%	-29.5	-4.2	i
O=C(C1CCCN(c2ncnc3c2nc2n3CCCCC2)C1)N1CCN(c2ccccc2)CC1 (configuration not stated)	?	-9.6%	1.7%	97.2	20.4	i
O=C(CSc1nnc(-c2cccc(F)c2)c(-c2cccc(F)c2)n1)NC1CCCCC1	i	.	.	.	3.4	i
CN(N=O)C(=O)N[C@@H]1[C@@H](O)[C@H](O)[C@@H](CO)O[C@@H]1O	.	.	.	.	1.8	.
CCCCNCCOCCOc1ccc(F)cc1	i	-3.5%	-1.1%	-53.8*	-21.3	i
CCCCn1c(Oc2cccc(C(=O)OC)c2)nc2c1c(=O)n(C)c(=O)n2C	i	.	.	.	-22.8	i
COc1ccc(CCNC(=O)CSCc2ccc(Cl)cc2)cc1OC	6.51µM*	6.0%	-0.8%	3.4	1.4	i
CCc1ccc(CNC(=O)c2cnc3sc(N4CCCCCC4)nn3c2=O)cc1	.	.	.	.	6.2	.
COC(=O)c1cc2sc(Cl)cc2n1CC(=O)Nc1cc(C)cc(C)c1	i	.	.	.	3.8	i
CC(C)CCNC(=O)c1ccc2nc(Cc3ccccc3)oc2c1	i	.	.	.	8.0	i
CCN(CC)C(=O)C1=C(C)N(Cc2ccc(OC)cc2)C(=O)C(CC(=O)NC(c2ccccc2)c2ccccc2)C1 (configuration not stated)	?	.	.	2.3	0.3	i
O=C(Nc1ccccc1C(=O)NCc1ccc(Cl)cc1)c1ccco1	8.2µM*	18.9%	?	3.2	-1.1	i
CCC(CC)C(=O)N(C)c1c(C)nc2c(OCCC3CCCCC3)cccn12	i	.	.	-50.3*	-15.1	i
CN(C(=O)CSc1nnc(-c2ccco2)n1C)C1CCCCC1	i	-0.2%	-4.9%	?	-8.9	i
CN(C)c1oc(/C=C/c2cccs2)nc1S(=O)(=O)c1ccccc1	i	18.4µM*	23.1µM*	-20.1	-1.4	i
COc1ccccc1/C=C1\CCCC2=C1Nc1nnnn1C2c1ccccc1OC (configuration not stated)	8.2µM*	?	?	-6.0	2.0	?
COc1ccc2c(c1)c(=O)c(C(=O)c1ccccc1)cn2Cc1ccc(C)cc1	18.4µM*	?	?	20.9	-0.1	?
CC(=O)Nc1sc(C)c(C)c1C(=O)OCC(=O)NCc1ccc(Cl)cc1	i	2.2%	-17.6%	23.1	2.3	i
CC1CCC(NC(=O)C2COc3ccccc3O2)CC1 (configuration not stated)	i	-2.3%	-5.6%	3.8	-3.0	i
CCOC(=O)c1cnc(Nc2ccc(OCC)cc2)nc1C	i	?	-8.4%	23.5	1.1	i
CCN(CC)S(=O)(=O)c1cc([N+](=O)[O-])ccc1NNC(=O)Nc1ccc(F)cc1	i	23.1µM*	-1.0%	-72.4*	-0.5	?
Cc1ccccc1Oc1cc(NC(=O)Cn2cnc([N+](=O)[O-])c2)cc([N+](=O)[O-])c1	i	-3.9%	0.1%	-1.3	-1.8	?
O=C(N/N=C/c1ccc(F)cc1)c1sccc1OCc1ccc(F)cc1	7.31µM*	7.31µM*	9.2µM*	16.9	-5.8	?
COC(=O)c1cc(Br)ccc1NC(=O)Nc1ccc(C)cc1	i	2.0%	-4.1%	-79.9*	-6.5	i
SMILES	KB-V1 MDR tox	MCF10A rereplic	SW480 rerep	DRD3 antagonist	D3 ag	KB-3-1 tox
OC(CN1CCOCC1)c1ccc(F)cc1 (configuration not stated)	i	0.9%	?	-20.3	0.6	i
COc1ccccc1NC(=O)/C(=C/c1cccs1)NC(=O)c1ccco1	i	2.3%	4.61µM*	-2.0	-2.6	i
COc1ccc(C)cc1NC(=O)c1ccccc1NS(=O)(=O)c1ccc(Cl)s1	3.26µM*	20.6µM*	-19.9%	1.2	-4.2	5.17µM*
O=C(NNC(=O)C12CC3CC(CC(O)(C3)C1)C2)c1ccccc1O	i	2.7%	16.4µM*	-5.1	0.7	?
CCOc1ccc(Oc2ccccc2NC(=O)CSCC(=O)Nc2cc(C)on2)cc1	?	19.6%	0.3%	2.3	-7.2	?
N=c1n(Cc2ccc(Cl)cc2)c2ccccc2n1CC(O)COc1ccccc1 (configuration not stated)	?	?	?	11.4	11.9	?
Cc1cccc(N2CCN(c3cc(C)nc4c(-c5ccc(Cl)cc5)c(C)nn34)CC2C)c1 (configuration not stated)	.	.	.	.	1.0	.
CCCN1CCN(CCNC(=O)Nc2ccccc2Cl)CC1	i	3.8%	-10.0%	-76.5*	-18.4	i
O=C(/C=C/c1ccccc1)Nc1ccc(Cl)cn1	?	?	14.6µM*	3.2	-6.6	18.4µM*
CCn1ccc2cc(S(=O)(=O)N3CCC(C(=O)NCC(C)c4ccccc4)CC3)ccc21 (configuration not stated)	i	.	.	.	-4.3	i
CN(C)c1ccc(CNS(=O)(=O)c2ccc3[nH]c4c(c3c2)CCCCC4)cc1	16.4µM*	.	.	.	0.1	?
COc1cccc(Nc2nc(-c3ccccc3)c3cc(C)ccc3n2)c1	.	.	.	.	6.6	.
O=C(CN1CCN(S(=O)(=O)c2ccccc2)CC1)Nc1ccc2c(c1)CCC2	?	22.8%	15.5%	-53.1*	-25.2	i
CCS(=O)(=O)N1CCN(S(=O)(=O)c2ccccc2[N+](=O)[O-])CC1	i	-13.5%	3.0%	-8.4	5.7	i
Cc1ccc(C)c(NC(=O)CSc2nc(=O)n(CCN(C)C)c3c2CCC3)c1	.	.	.	.	-9.4	.
Cc1ccc(C)c(N2CCN(CCCNC(=O)c3ccc4nc(N5CCCCC5)sc4c3)CC2)c1	i	.	.	.	-7.8	?
